High-throughput results (PubChem)
This is a sample that favours compounds with a hit; in the whole collection about 3.1% have one here.
Mtb BioA inh – blocks M. tuberculosis BioA enzyme activity | purified M. tuberculosis BioA enzyme, plate reader | inhibition, % at 9.99 µM | 360,000 compounds, 0.096% hits | AID 602481; in the data active = inhibition above about 40%
GDH-TPI counter-1 – counter-screen for M. tuberculosis FBA inhibitors: GDH-TPI coupled enzymes; GDH-TPI coupled enzyme counterscreen, NADH absorbance; inhibition, % at 4.8 µM; 360,000 compounds, 1.2% hits; AID 588335; in the data active = inhibition above about 30%;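 note: 0% = DMSO wells and 100% = wells lacking the enzyme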
SARS 3CLpro inh – SARS-CoV 3CLpro protease inhibition; P0C6X7; recombinant SARS-CoV 3CLpro, quenched FRET peptide cleavage; inhibition, % at 6 µM; 290,000 compounds, 0.14% hits; AID 1706; in the data active = inhibition above about 12%
FadD28 FP inh – inhibitors of Mycobacterium tuberculosis FadD28 bisubstrate binding | FadD28 bisubstrate probe binding, fluorescence polarization | inhibition, % at 12.5 µM | 360,000 compounds, 0.22% hits | AID 588549; in the data active = inhibition above about 8.5%, passing the limit was not always enough
Mtb FBA inh – Mtb fructose-bisphosphate aldolase inhibition | P9WQA3 | purified M. tuberculosis FBA, fluorescence read-out | inhibition, % at 1 µM | 360,000 compounds, 2.3% hits;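 note: 0% = vehicle and 100% = reference inhibitor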
Target sequence (P9WQA3 whole entry, looked up): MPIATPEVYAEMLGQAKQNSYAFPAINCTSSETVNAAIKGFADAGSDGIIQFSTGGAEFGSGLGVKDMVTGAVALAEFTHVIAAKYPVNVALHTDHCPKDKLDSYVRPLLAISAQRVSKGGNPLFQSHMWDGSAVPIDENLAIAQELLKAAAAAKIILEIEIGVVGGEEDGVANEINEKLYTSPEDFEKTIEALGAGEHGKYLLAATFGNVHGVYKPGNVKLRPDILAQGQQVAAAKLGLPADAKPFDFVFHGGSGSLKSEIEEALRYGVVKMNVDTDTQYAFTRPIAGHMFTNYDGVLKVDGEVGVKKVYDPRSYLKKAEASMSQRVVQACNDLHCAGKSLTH
Mtb FBA confirm – Mtb FBA inhibition, confirmed | shares compounds with Mtb FBA inh | purified M. tuberculosis FBA, fluorescence read-out | inhibition, % at 1 µM | 5,600 compounds, 78% hits | AID 651616;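 note: 0% = vehicle wells and 100% = reference inhibitor wells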
GDH-TPI counter-2 – inhibits GDH-TPI coupling enzymes, flagging Mtb FBA hits; shares compounds with Mtb FBA inh; inhibition, % at 1 µM; 5,600 compounds, 81% hits; AID 652141; GDH-TPI coupled enzyme counterscreen, fluorescence; in the data active = inhibition above about 10%
GDH-TPI DR – GDH-TPI dose response counter-screen for Mtb FBA | AID 652145 | 170 compounds, 79% hits | shares compounds with Mtb FBA inh | GDH-TPI coupled enzyme assay, fluorescence, artifact counterscreen | IC50, µM; call rule not given here
* hit, by the source's call. Cut-off read from the data, not from the text of the source, unless noted: active = inhibition above about 27%; inactive = the rest.

For COc1ccc(C(=O)C=Cc2ccc3c(c2)OCO3)cc1OC the results were GDH-TPI counter-1 17, FadD28 FP inh -3 and Mtb FBA inh 0.
`C=CCNC(=O)CSc1ncc2c(n1)-c1c(csc1SC)CC2` gave Mtb BioA inh 1, GDH-TPI counter-1 11, SARS 3CLpro inh 2, FadD28 FP inh -4, Mtb FBA inh 99*, Mtb FBA confirm 82* and GDH-TPI counter-2 59*.
For c1cc(-c2cc3nc(NC4CCCCC4)ccn3n2)ccc1OCCN1CCOCC1 the results were Mtb BioA inh -1, GDH-TPI counter-1 12, FadD28 FP inh 1 and Mtb FBA inh 24.
For COc1cc2nc(N3CCNCC3)nc(N)c2cc1OC the results were GDH-TPI counter-1 4, SARS 3CLpro inh 2, FadD28 FP inh -3, Mtb FBA inh 56*, Mtb FBA confirm 8 and GDH-TPI counter-2 -3.
CCOC(=O)Nc1nnc(-c2ccccc2OC)s1 was read as Mtb BioA inh -1, GDH-TPI counter-1 11, SARS 3CLpro inh -1, FadD28 FP inh -2, Mtb FBA inh 42*, Mtb FBA confirm 137* and GDH-TPI counter-2 98*.
For Nc1c(C(=O)c2ccccc2)oc2ccc(Br)cc12 the results were Mtb BioA inh -2, GDH-TPI counter-1 8, SARS 3CLpro inh 3, FadD28 FP inh -3 and Mtb FBA inh 4.
For CC(=O)N(C)C[C@@H]1Oc2cc(-c3cccc(C#N)c3)ccc2S(=O)(=O)N([C@H](C)CO)C[C@@H]1C the results were Mtb BioA inh 4.
For N#Cc1c(NCCCO)nc(-c2ccco2)c2c1CCCC2 the results were Mtb BioA inh -2, GDH-TPI counter-1 6, SARS 3CLpro inh -1, FadD28 FP inh -2, Mtb FBA inh 27*, Mtb FBA confirm 52* and GDH-TPI counter-2 44*.
For O=[N+]([O-])c1cccc(C=NN=C2c3ccccc3-c3ccccc32)c1 the results were GDH-TPI counter-1 9, FadD28 FP inh -2, Mtb FBA inh 30*, Mtb FBA confirm 144* and GDH-TPI counter-2 109*.
For Cc1ccc(-c2nc3ccccc3nc2NN)cc1 the results were Mtb BioA inh 1, GDH-TPI counter-1 9, SARS 3CLpro inh -2, FadD28 FP inh -2, Mtb FBA inh 31*, Mtb FBA confirm 14, GDH-TPI counter-2 9 and GDH-TPI DR >10.
For O=[N+]([O-])c1ccccc1-c1ccc(/C=N/n2cnnc2)o1 the results were Mtb BioA inh 2, GDH-TPI counter-1 27, SARS 3CLpro inh -5, FadD28 FP inh -1 and Mtb FBA inh -3.
CCc1ccc(NC(=O)NNC(=O)c2ccc3ccccc3c2O)cc1 was read as Mtb BioA inh -2, GDH-TPI counter-1 18, SARS 3CLpro inh 0, FadD28 FP inh 2, Mtb FBA inh 36*, Mtb FBA confirm active and GDH-TPI counter-2 190*.
CO[C@@H]1CN(C)C(=O)c2cc(NC(=O)c3ccccc3)ccc2OC[C@H](C)N(CC2CC2)C[C@H]1C was read as Mtb BioA inh -3.
Screening O=C1c2ccccc2C(=O)c2c1cccc2N1CCCC1 returned Mtb BioA inh 0, GDH-TPI counter-1 14, SARS 3CLpro inh -1, FadD28 FP inh 2 and Mtb FBA inh -2.
`COc1ccc(/C=C2\OC(=O)c3c(OC)cccc32)cc1OC` gave Mtb BioA inh 0, GDH-TPI counter-1 6, SARS 3CLpro inh 3, FadD28 FP inh 0, Mtb FBA inh 30*, Mtb FBA confirm 125* and GDH-TPI counter-2 97*.
Screening COc1cc2c(cc1OC)-c1nnc(-c3ccco3)n1C1(CCCC1)C2 returned GDH-TPI counter-1 -5, SARS 3CLpro inh -4, FadD28 FP inh -3, Mtb FBA inh 47*, Mtb FBA confirm 108* and GDH-TPI counter-2 84*.
`CCCCCC(=O)Nc1c(-c2ccc(OC)cc2)c(=O)c2ccccc2n1C` gave Mtb BioA inh -1, GDH-TPI counter-1 21, SARS 3CLpro inh 1, FadD28 FP inh -4, Mtb FBA inh 28*, Mtb FBA confirm 128* and GDH-TPI counter-2 104*.
`Cc1ccc(C(O)c2ncc(-c3cccc4ccccc34)[nH]2)cc1F` (stereo not given) gave Mtb BioA inh 0, GDH-TPI counter-1 1, FadD28 FP inh -1, Mtb FBA inh 27*, Mtb FBA confirm 19 and GDH-TPI counter-2 13*.
Cc1ccc(S(=O)(=O)Nc2ccc3c(c2)C(=O)N([C@@H](C)CO)C[C@@H](C)[C@@H](CN(C)C(=O)Nc2ccc(C(F)(F)F)cc2)OCCCC[C@@H](C)O3)cc1 was read as Mtb BioA inh 0.
For CCOc1ccc2oc(C(=O)N3CCCN(C)CC3)c(C)c2c1 the results were Mtb BioA inh 0, GDH-TPI counter-1 -7, FadD28 FP inh -2 and Mtb FBA inh 0.
Screening CCc1cccc(NC(=O)C2CCN(c3ncnc4sc(C)c(C)c34)CC2)c1 returned Mtb BioA inh 1, GDH-TPI counter-1 -3, FadD28 FP inh -1 and Mtb FBA inh 3.
For O=C(Nc1ccc2c(c1)[C@H]1C[C@H](CC(=O)N3CCCCC3)O[C@@H](CO)[C@H]1O2)Nc1ccccc1F the results were Mtb BioA inh -1.
O=C1Nc2ccc(S(=O)(=O)NCCCO)c3cccc1c23 was read as Mtb BioA inh -1, GDH-TPI counter-1 28, SARS 3CLpro inh -2, FadD28 FP inh -1, Mtb FBA inh 52*, Mtb FBA confirm 94* and GDH-TPI counter-2 61*.
For C[C@@H]1CCCCO[C@@H](CN(C)C(=O)Nc2ccccc2)[C@H](C)CN([C@@H](C)CO)C(=O)c2cc(NS(=O)(=O)c3ccc(Cl)cc3)ccc2O1 the results were Mtb BioA inh 0.
COc1ccc(-c2ccc3c(c2)CN(C(=O)CCc2ccccc2)Cc2cnnn2-3)cc1 was read as Mtb BioA inh -6, FadD28 FP inh -8, Mtb FBA inh 63*, Mtb FBA confirm active and GDH-TPI counter-2 173*.
`C[C@@H]1CN([C@@H](C)CO)C(=O)Cc2cc(NC(=O)NC3CCCCC3)ccc2O[C@H]1CN(C)Cc1ccc(C(=O)O)cc1` gave Mtb BioA inh 0.
For CC(C)Cn1c(-c2cccs2)nc2ccccc21 the results were Mtb BioA inh 2, GDH-TPI counter-1 5, SARS 3CLpro inh 2, FadD28 FP inh -8, Mtb FBA inh 51*, Mtb FBA confirm active and GDH-TPI counter-2 152*.
